Reference: PubChem BioAssay (NCATS)
Records with an inconclusive call do not appear. Active and inactive are the calls of the source. Unless noted, calls come from the whole dose curve; as a rule, active = well fitted curve in the direction sought with a large enough effect; inconclusive = small, poorly fitted or top-dose-only effect, or another doubt; inactive = no such curve, though single readings can be large; an effect the other way counts as inactive or inconclusive.

target: Alpha-galactosidase (Coffea arabica) (UniProt Q42656); experiment: Counterscreen for Glucocerebrosidase Inhibitors: qHTS Assay for Coffee Bean alpha-Galactosidase at pH 5.9 (AID 998); conditions: coffee bean alpha-galactosidase enzyme assay; series mostly up to 76.9 µM; activity, negative = inhibition: at the top concentration;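 note: plate controls were uninhibited enzyme for no effect and no-enzyme basal signal for full effect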
Sequence (Q42656 whole entry, looked up): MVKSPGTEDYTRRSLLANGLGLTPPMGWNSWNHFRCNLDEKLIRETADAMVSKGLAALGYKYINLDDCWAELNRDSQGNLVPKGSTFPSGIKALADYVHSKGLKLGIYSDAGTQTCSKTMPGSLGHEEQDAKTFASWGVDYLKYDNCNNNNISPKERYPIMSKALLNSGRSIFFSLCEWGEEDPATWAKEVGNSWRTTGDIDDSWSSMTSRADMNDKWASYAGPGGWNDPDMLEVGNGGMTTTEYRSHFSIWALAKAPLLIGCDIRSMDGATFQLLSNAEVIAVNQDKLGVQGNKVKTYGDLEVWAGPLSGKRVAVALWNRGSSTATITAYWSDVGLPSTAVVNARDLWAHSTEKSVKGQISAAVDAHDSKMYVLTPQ
Procedure, shortened: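 In 50 mM citric acid pH 5.9 with 0.005% Tween-20, coffee bean enzyme hydrolyses 80 uM 4-MU alpha-D-galactopyranoside over 20 min at RT. Activity is normalized to controls; AC50 comes from Hill-modelled concentration-response data.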

Structure (SMILES)	activity, negative = inhibition	outcome
Cn1cc(C2=C(c3ccc(Cl)cc3Cl)C(=O)NC2=O)c2ccccc21	-1.04% (inactive)	
Nn1nnc2ccccc21	1.26% (inactive)	
NC/C=C\C(=O)O		inactive

system: not listed separately; experiment: Validation screen for inhibitors of Lassa infection (AID 463096; calls by dose curve; note: % is set by controls: 0 for no effect and ±100 for the full control effect); conditions: Lassa virus infection, cell-based; series mostly up to 46.1 µM; activity change, negative = inhibition: at the top concentration

Structure (SMILES)	activity change, negative = inhibition
Cn1cc(C2=C(c3ccc(Cl)cc3Cl)C(=O)NC2=O)c2ccccc21	-3.98% (inactive)
Nn1nnc2ccccc21	-16% (inactive)
C[C@@]1(C2CCCC2)Cc2cc(OCC(=O)O)c(Cl)c(Cl)c2C1=O	2.05% (inactive)
O=C1c2c(O)cc(O)cc2OC(c2ccc(O)c(O)c2)C1O (stereo not drawn)	17.1% (inactive)
NC/C=C\C(=O)O	-11.4% (inactive)

system: not listed separately; experiment: Inducers of the Endoplasmic Reticulum Stress Response (ERSR) in human glioma: Validation (AID 504836); conditions: human glioma cells, ER stress response reporter; series mostly up to 38.3 µM; activation: at the top concentration; note: 0% is about no effect
Procedure, shortened: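 Stably transfected U87-MG human glioma cells carrying a GRP78-based luminescent sensor were seeded at 1000 cells/well, pin-dosed with compounds and incubated 16 h. Luciferase reagent was then added, and end-point luminescence was read after 10 min at room temperature.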

Structure (SMILES)	activation
Cn1cc(C2=C(c3ccc(Cl)cc3Cl)C(=O)NC2=O)c2ccccc21	-3.32% (inactive)
C[C@@]1(C2CCCC2)Cc2cc(OCC(=O)O)c(Cl)c(Cl)c2C1=O	-0.741% (inactive)
CCc1ccc(/C=C2/SC(=S)NC2=O)cc1	-0.239% (inactive)
O=C1c2c(O)cc(O)cc2OC(c2ccc(O)c(O)c2)C1O (stereo not drawn)	-4.23% (inactive)
NC/C=C\C(=O)O	-0.243% (inactive)
